Screening results deposited in PubChem by National Center for Advancing Translational Sciences (NCATS).
A selection: hits, their analogues and other compounds. The true share with any hit is near 12%.
HP1b binding inh: inhibitors of HP1-beta chromodomain binding to methylated histone tails; AID 540317; AlphaScreen HP1-beta / biotin-H3K9me3 peptide binding; 390,000 tested, 0.56% active; Potency, µM (doses to about 114 µM), inactives show at the top dose activity change, negative = inhibition, usual class: inhibitors; P83916; note: potency is the fitted concentration of half-maximal effect; nearly all actives have a fitted effect of over 70% in size
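Compound inhibition of the preformed complex between 50 nM HP1-beta and 50 nM biotinylated H3K9me3 peptide was read by AlphaScreen. Buffer was PBS pH 7.4 with 0.01% Tween-20. Incubations ran 30 min at room temperature, with 10 ug/mL donor/acceptor beads.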
JMJD2A Tudor: JMJD2A Tudor domain (human) inhibition | AlphaScreen JMJD2A-Tudor / H3K4me3 peptide binding | Potency, µM (doses to about 114 µM), without a hit: at the top dose activity change, negative = inhibition, most hits filed as inhibitors | 390,000 tested, 4.4% active; note: potency is the fitted concentration of half-maximal effect; % is set by controls: 0 for no effect and ±100 for the full control effect; nearly all actives have a fitted effect of over 50% in size
BAZ2B block: inhibitors of human BAZ2B bromodomain; Q9UIF8; AlphaScreen BAZ2B-H3K14Ac peptide displacement; Potency, µM (series often up to 114 µM), inactives show at the highest dose activity change, negative = inhibition, usual class: inhibitors; 360,000 tested, 4.4% active; AID 504333; note: potency is the fitted concentration of half-maximal effect; % is set by controls: 0 for no effect and ±100 for the full control effect; nearly all actives have a fitted effect of over 60% in size
Target sequence (Q9UIF8 whole entry, looked up): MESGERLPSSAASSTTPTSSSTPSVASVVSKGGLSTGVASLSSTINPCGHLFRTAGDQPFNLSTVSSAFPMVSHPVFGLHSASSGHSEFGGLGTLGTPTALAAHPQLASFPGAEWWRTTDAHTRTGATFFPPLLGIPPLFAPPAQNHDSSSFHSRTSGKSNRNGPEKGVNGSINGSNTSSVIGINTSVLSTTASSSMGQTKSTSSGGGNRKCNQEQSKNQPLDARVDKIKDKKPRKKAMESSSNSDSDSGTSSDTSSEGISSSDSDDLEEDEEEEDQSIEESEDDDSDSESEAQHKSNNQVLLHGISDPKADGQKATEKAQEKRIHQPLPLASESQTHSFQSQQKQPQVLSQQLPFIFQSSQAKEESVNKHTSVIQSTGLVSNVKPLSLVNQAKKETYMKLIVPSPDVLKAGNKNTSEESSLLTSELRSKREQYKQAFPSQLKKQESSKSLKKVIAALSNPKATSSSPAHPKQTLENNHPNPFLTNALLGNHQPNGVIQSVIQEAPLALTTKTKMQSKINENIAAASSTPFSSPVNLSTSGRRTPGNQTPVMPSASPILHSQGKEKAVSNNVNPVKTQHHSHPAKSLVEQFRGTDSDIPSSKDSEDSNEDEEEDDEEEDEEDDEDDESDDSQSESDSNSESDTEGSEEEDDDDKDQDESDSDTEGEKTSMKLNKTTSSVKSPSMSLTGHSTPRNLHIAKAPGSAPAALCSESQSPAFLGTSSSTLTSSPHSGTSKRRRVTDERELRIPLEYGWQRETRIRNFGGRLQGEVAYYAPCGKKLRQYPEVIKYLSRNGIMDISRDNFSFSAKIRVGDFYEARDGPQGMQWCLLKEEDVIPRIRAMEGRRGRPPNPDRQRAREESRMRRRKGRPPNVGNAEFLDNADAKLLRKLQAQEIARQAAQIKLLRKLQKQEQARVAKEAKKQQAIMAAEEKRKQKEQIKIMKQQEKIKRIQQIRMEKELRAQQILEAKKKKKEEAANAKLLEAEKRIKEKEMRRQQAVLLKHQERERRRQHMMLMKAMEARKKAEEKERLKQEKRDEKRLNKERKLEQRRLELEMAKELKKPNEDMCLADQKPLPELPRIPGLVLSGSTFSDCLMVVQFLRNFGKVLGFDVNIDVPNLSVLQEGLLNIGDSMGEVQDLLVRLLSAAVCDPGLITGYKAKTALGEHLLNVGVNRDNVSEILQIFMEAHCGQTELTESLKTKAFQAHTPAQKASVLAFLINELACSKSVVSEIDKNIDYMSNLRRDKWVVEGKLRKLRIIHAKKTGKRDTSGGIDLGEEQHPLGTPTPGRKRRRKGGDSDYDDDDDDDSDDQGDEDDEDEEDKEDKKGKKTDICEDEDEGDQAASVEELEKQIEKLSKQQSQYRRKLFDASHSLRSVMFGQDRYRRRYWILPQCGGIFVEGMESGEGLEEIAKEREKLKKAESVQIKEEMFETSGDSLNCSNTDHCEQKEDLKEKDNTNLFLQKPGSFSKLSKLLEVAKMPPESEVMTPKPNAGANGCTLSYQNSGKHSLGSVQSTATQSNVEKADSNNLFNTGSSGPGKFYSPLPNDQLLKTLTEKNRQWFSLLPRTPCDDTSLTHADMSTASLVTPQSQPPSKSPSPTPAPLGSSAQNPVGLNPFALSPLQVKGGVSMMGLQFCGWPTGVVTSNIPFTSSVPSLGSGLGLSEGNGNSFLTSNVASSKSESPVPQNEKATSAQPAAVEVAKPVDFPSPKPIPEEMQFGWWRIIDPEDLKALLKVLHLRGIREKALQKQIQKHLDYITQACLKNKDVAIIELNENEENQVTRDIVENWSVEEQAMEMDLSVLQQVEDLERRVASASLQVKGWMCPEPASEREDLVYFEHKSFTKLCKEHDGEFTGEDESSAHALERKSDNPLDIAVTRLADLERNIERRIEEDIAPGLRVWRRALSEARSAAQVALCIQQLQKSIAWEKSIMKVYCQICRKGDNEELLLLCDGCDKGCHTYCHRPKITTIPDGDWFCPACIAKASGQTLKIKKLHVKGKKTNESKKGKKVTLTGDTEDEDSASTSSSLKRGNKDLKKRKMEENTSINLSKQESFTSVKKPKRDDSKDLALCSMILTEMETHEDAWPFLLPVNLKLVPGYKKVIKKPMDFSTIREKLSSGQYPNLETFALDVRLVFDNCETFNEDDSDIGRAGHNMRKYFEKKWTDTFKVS
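Complex of BAZ2B and biotin-H3K14Ac (50 nM apiece) forms over 30 min at RT, then faces library compounds up to 110 uM for another 30 min; AlphaScreen beads added, 20 min dark incubation, luminescence read.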
G9a inh: G9a (human) methyltransferase inhibition | 350,000 tested, 8.8% active | G9a H3K9 monomethylation, AlphaScreen, 2 h | Potency, µM (top dose mostly 102 µM), without a hit: top-dose activity, negative = inhibition, most hits filed as inhibitors; note: potency is the fitted concentration of half-maximal effect; % is set by controls: 0 for no effect and ±100 for the full control effect; nearly all actives have a fitted effect of over 75% in size
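AlphaScreen read-out: biotin-H3K9 peptide (500 nM) methylation by 20 nM enzyme with 20 uM SAM, 2 h at room temperature after 15 min compound preincubation; anti-monomethyl H3K9 antibody plus donor/acceptor beads, 10 min dark.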
PLK1 PBD block: blocks phosphopeptide binding to human PLK1 polo-box domain; Potency, µM, for inactives: max response, negative = inhibition, hits mostly inhibitors; Plk1 PBD binding of FITC phosphopeptide, fluorescence polarization; 360,000 tested, 2.8% active; note: potency is the fitted concentration of half-maximal effect; series mostly up to about 57 µM; % is set by controls: 0 for no effect and ±100 for the full control effect; nearly all actives have a fitted effect of over 65% in size
Sfp inh: inhibitors of Bacillus subtilis Sfp phosphopantetheinyl transferase; Q9F4F7; Biochemical Sfp PPTase activity, qHTS; Potency, µM, without a hit: largest response in the series, negative = inhibition, usual class: inhibitors; 310,000 tested, 3.5% active; AID 1490;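 note: the enzyme is Sfp with the accession as filed and its product quenches rhodamine fluorescence; potency is the fitted concentration of half-maximal effect; 0% = enzyme reaction without inhibitor and -100% = no enzyme wells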
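Fluorescence-quenching assay: 15 nM Sfp-PPTase preincubated 15 min at room temperature with compound, then 5 uM rhodamine-CoA and 12.5 uM BHQ-2-labelled YbbR peptide added. Fluorescence (ex 525/em 598 nm) read at start and after 30 min; difference gives rate.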
Sfp inh conf: Sfp phosphopantetheinyl transferase inhibition, confirmation. shares compounds with Sfp inh. Potency, µM (titrated, usually from 114 µM), without a hit: at the highest dose activity change, negative = inhibition, most hits filed as inhibitors. 380 tested, 79% active. Sfp PPTase enzymatic assay, qHTS titration;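 note: potency is the fitted concentration of half-maximal effect; plate controls were uninhibited Sfp reaction for no effect and no enzyme control for full effect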
Sfp PPTase gel: Blocks Sfp PPTase activity, gel read-out; shares compounds with Sfp inh; purified Sfp, gel-based phosphopantetheinylation read-out; Potency, µM, actives largely listed as inhibitors; 210 tested, 20% active;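 active = potency below 100 µM; inconclusive = dose-dependent response but potency above 100 µM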;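 note: band intensities scaled against SCH202676 control wells before curve fitting; potency is an IC50 for inhibitors of Sfp transfer activity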
The depositor's hits bear a star; i = inactive; ? = inconclusive; . = no result given; ! = repeats disagree; [ ] = dose if it differs, or a comment. Unless noted, calls come from the whole dose curve; as a rule, active = well fitted curve in the direction sought with a large enough effect; inconclusive = small, poorly fitted or top-dose-only effect, or another doubt; inactive = no such curve, though single readings can be large; an effect the other way counts as inactive or inconclusive.

SMILES | HP1b binding inh | JMJD2A Tudor | BAZ2B block | G9a inh | PLK1 PBD block | Sfp inh | Sfp inh conf | others
O=C1CN(CC(=O)N2CCOCC2)c2ccccc2O1 | . | . | ? | -13%[2.33 µM] | . | 3.5µM* | 3%
O=C(O)c1ccnc(SCC(=O)c2ccccc2)c1 | 57% | 8% | -14% | 22µM* | -11% | 3.5µM* | 53µM*
COc1ccc(Cc2c(-c3ccco3)nc3c(C)cc(Br)cn23)c(C)c1 | . | . | . | . | -9% | . | .
CCN(CC)C(=O)C1=C(C)N(CCCN2CCCC2=O)C(=O)C(CC(=O)NC(c2ccccc2)c2ccccc2)C1 (stereo unspecified) | . | . | . | . | 4% | . | .
CCn1c(SCC(=O)NC2CCCC2)nnc1C(C)NC(=O)c1ccccc1Br (stereo unspecified) | 40% | -14% | -15% | 0% | -4% | 13% | .
c1ccc(CCc2nn3c(Cn4nnc5ccccc54)nnc3s2)cc1 | ? | ? | -7% | ? | 13µM* | 13µM* | 42µM*
COC(=O)c1ccc(N2CCC(C)CC2)c(N)c1 | ? | ? | -33% | 8.9µM* | 21µM* | 32µM* | 19µM*
O=C(Nc1ccc(NC(=O)c2cc3ccccc3o2)cc1)c1ccco1 | 16% | 8% | -1% | 1% | 1% | 11% | .
O=C(CSc1nc2cc([N+](=O)[O-])ccc2n1-c1ccccc1)NCc1ccc2c(c1)OCO2 | 16% | -8% | -20% | ? | 2% | 1µM* | 15µM*
N#CC1=C2CCCCC2(O)NC1=O (stereo unspecified) | . | . | . | . | -7% | . | .
Cc1ccc(-c2nc(N)sc2CC(=O)OCC(=O)N2C(C)CCCC2C)cc1 (stereo unspecified) | -9% | -19% | ? | ? | -1% | 18µM* | 37µM* | Sfp PPTase gel=i
Cc1ccccc1C(=O)Nc1ccc2oc(-c3ccc(Cl)c(Cl)c3)nc2c1 | 28% | -11% | -2% | 3%[59 µM] | . | . | .
CO/N=C(/C(=O)N[C@@H]1C(=O)N2C(C(=O)O)=C(CSc3cnns3)CS[C@H]12)c1csc(N)n1 | . | . | . | ? | . | 40µM* | 53µM* | Sfp PPTase gel=56µM*
Oc1ccc(NCc2cccc(OCc3ccc(F)cc3)c2)cc1 | ? | 40µM* | -35% | . | -11% | 16µM* | 53µM* | Sfp PPTase gel=?
O=[N+]([O-])c1ccc2nc(-c3ccc(Cl)cc3)[nH]c2c1 | 11% | -20% | -4% | 40µM* | -19% | 0.35µM* | -3% | Sfp PPTase gel=56µM*
Cc1cc(NC(=O)C(C)(C)C)cc(-c2nc3ncccc3o2)c1O | 32% | -3% | -21% | -24%[59 µM] | . | . | .
COC(=O)C1=C(C(=O)OC)[C@@H]2N(C)c3ccccc3[C@@]23C[C@@H](C(=O)OC)N(S(=O)(=O)c2ccc(C(F)(F)F)cc2)C3=N1 | . | . | . | . | . | -7% | .
CCCCCOC(=O)CSc1nc2sc3c(c2c(=O)n1-c1ccccc1)CC(C)(CC)OC3 (stereo unspecified) | 5% | -18% | -1% | 0%[59 µM] | . | . | .
Cc1cccc(C)c1Nc1c(-c2ccsc2)nc2cccc(C)n12 | -10% | -35% | -21% | ? | . | . | .
Cc1ccc(-c2nnc(SCC(=O)CC(=O)Nc3ccccc3)n2C)cc1 | 57% | -13%[57.1 µM] | -4% | -21%[59 µM] | -12% | 28% | .
O=C(NCc1cccc(Cl)c1)c1cccc2c(-c3cccnc3)coc12 | . | . | . | . | 7% | . | .
CSc1nn(Cc2cccc(Cl)c2)c(N(C(C)=O)C(C)=O)c1S(=O)(=O)c1ccccc1 | 23% | -11% | -1% | 9%[59 µM] | . | . | .
CC1CCCN(CCCNC(=O)CN2C(=O)CSc3ccc(S(=O)(=O)N4CCOCC4)cc32)C1 (stereo unspecified) | 74% | -5% | -6%[57.1 µM] | 9% | -19% | 7% | .
CC(C)(C)c1ccc(OCCC(=O)NCCc2ccc(S(N)(=O)=O)cc2)cc1 | 33% | -5% | -6% | ? | -13% | 20µM* | 12%
O=c1c2c(-c3cccs3)csc2ncn1-c1ccccc1 | 32% | -17% | 5% | 9%[59 µM] | -7% | -3% | .
SMILES | HP1b binding inh | JMJD2A Tudor | BAZ2B block | G9a inh | PLK1 PBD block | Sfp inh | Sfp inh conf | others
OCCn1c(CSc2nnc(-c3ccco3)n2-c2ccccc2)nc2ccc(Cl)cc21 | 30% | ? | -5% | ? | -19% | 4µM* | 12µM* | Sfp PPTase gel=i
Cc1cc(NC(=O)CN2C(=O)NC3(CCCCCC3)C2=O)ccc1Br | 36% | -10% | -1% | -44%[12.7 µM] | -4% | . | .
O=C(CSc1ccccc1)Nc1nnc(COc2ccc(Cl)cc2)s1 | ? | 56µM* | 50µM* | 1.4µM* | 2.7µM* | 14µM* | 5.9µM*
Cc1cc(C(F)(F)F)nn1Cc1ccc(C(=O)NCc2ccco2)o1 | 31% | -29% | 19% | ? | -15% | 0.89µM* | 47µM*
Fc1ccc(F)c(CN2CCN(c3ncccn3)CC2)c1 | 15% | -21% | -35% | -10%[59 µM] | 2% | 5% | .
On1c2c(c3c4nonc4ccc31)CCCC2 | . | . | ? | ? | . | 45µM* | 66µM*
COc1ccc(C2NC(=O)c3ccccc3N2)cc1COc1ccc(NC(C)=O)cc1 (stereo unspecified) | . | -13% | . | . | . | . | .
CC(C)C[C@H](NC(=O)c1[nH]cnc1C(=O)N[C@@H](C)C(=O)OC(C)(C)C)C(=O)OC(C)(C)C | 46% | -18% | 9% | 26%[12.7 µM] | 5% | 33% | .
CN1CCc2cccc3c2[C@@H]1Cc1ccc(O)c(O)c1-3 | ? | 13µM* | 35µM* | 2µM* | ? | 63µM* | 59µM* | Sfp PPTase gel=56µM*
Cn1cccc1C(=O)N1CCC2(CCN(Cc3ccc(C#N)cc3)CC2)CC1 | . | . | . | -3%[12.7 µM] | . | 14% | .
Cc1cc(NC(=O)CSc2ccccn2)cc(NC(=O)CSc2ccccn2)c1 | 22% | -1% | 2% | ? | -8% | 16% | .
Cc1ccc(/C(C#N)=C\c2ccc(N3CCOCC3)o2)cc1 | ? | 56µM* | 79µM* | 2.5µM* | 12% | 1.4µM* | 13µM* | Sfp PPTase gel=i
Cc1cccc(NC(=S)NCCc2ccccc2)c1C | 33% | -20% | -37% | 29% | -8% | 14% | .
CC/C(O)=C(/C#N)c1nnc2n1CCCCC2 | 21% | 28µM* | 79µM* | ? | -8% | 14µM* | 3% | Sfp PPTase gel=i
COc1ccc(N2CCOCC2)c(NC(=O)c2cccnc2)c1 | 30% | -5% | ? | 14% | 8% | -3% | .
CCN(C(=O)COC(=O)c1ccc(Cl)nc1)C1CCS(=O)(=O)C1 (stereo unspecified) | 55% | -6% | -4% | -12%[59 µM] | -9% | 10% | .
CSCCC(NC(=O)c1ccccc1)C(=O)N/N=C(\C)Cc1ccccc1 (stereo unspecified) | 31% | -11% | -16% | 2%[0.501 µM] | -2% | 5% | .
